From PubChem BioAssay AID1117319 (Southern Research Institute, 2015)
Values joined by “and” are separate entries in the source; they are usually repeats but may differ in a detail not shown here. Equal entries are not always repeated. About 1,500 (0.58%) of roughly 260,000 compounds were called active. Inconclusive results (about 5%) are left out.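 Rule for the calls: active = inhibition above a set limit at one or more doses, reproduced on every date tested; inconclusive = results disagree between test dates, or hit never tested in dose response; inactive = the rest.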 A selection follows. Entries with a potency or affinity are not part of this list.

Target: Virion infectivity factor (Human immunodeficiency virus type 1 group M subtype B (isolate BH10)) + Virion infectivity factor (Human immunodeficiency virus type 1 group M subtype B (isolate BRU/LAI)) + Virion infectivity factor (Human immunodeficiency virus type 1 group M subtype B (isolate PCV12)) + Virion infectivity factor (Human immunodeficiency virus type 1 group M subtype B (isolate HXB2)) + DNA dC->dU-editing enzyme APOBEC-3G (Homo sapiens) (UniProt P69720+P69721+P69722+P69723+Q9HC16)
Assay: inhibitors of Vif binding to APOBEC3G peptide, primary screen, biochemical, TR-FRET, GST-Vif 1-94, biotin-A3G peptide, dose response retest (AID 1117319);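 note: Vif residues 1-94 fused to GST binding biotinylated APOBEC3G peptide 110-148; 0% = full assay without inhibitor and 100% = GST in place of GST-Vif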
Conditions: stronger effect = higher value

inhibition, inactive:
O=C1C2C3C=CC(C3)C2C(=O)N1c1ccccc1 (centres undefined) 23.8%
O=C1C2C3CCC(CC3)C2C(=O)N1c1ccccc1 (centres undefined) 3.86%
COc1ccc(-c2nc(SC(CC(=O)NCCO)c3cccs3)n[nH]2)cc1 (centres undefined) -4.6%
Cc1ccc(-c2nnc(N3CCOCC3)c3ccccc23)cc1S(=O)(=O)N(C)C -45.2%
Cc1nc(NCCc2ccccc2)c2nnn(Cc3ccccc3)c2n1 -8.97%
COc1ccc(CC(=O)NCc2ccccc2F)cc1S(=O)(=O)N1CCOCC1 -8.33%
Cc1ccccc1NC(=O)Cc1nc(COC(=O)COc2cccc(C)c2C)cs1 -1.31%
Cc1ccc(-c2nn[nH]n2)o1 -6.6%
COCCNC(=O)/C(C#N)=C/c1ccc(OC(=O)c2cccs2)c(OC)c1 12.9%
COCCNC(=O)/C(C#N)=C/c1cccc(/C=C(\C#N)C(=O)NCCOC)c1 -1.66%
CCCN1C2CCCC1CC(NC(=O)c1ccccc1Br)C2 (centres undefined) -0.94%
COc1cc(C2NC(=O)NC3=C2C(=O)OC3)cc(OC)c1OC (centres undefined) -6.88%
Cn1cc(C(=O)Nc2ccc(Cl)cc2)c(C(F)(F)F)n1 -6.34%
Cc1ccc(/C=C2/NC(=O)N(Cc3ccc(Br)cc3)C2=O)o1 18.3%
CCCN1C(=O)/C(=C/c2ccc(C)s2)NC1=S 1.31%
COc1ccc(Sc2ccc(/C=C3\C(=O)NN(c4ccccc4)C3=O)o2)cc1 27.1%
CCN1C(=O)/C(=C/c2ccc(C)s2)NC1=S 20.4%
COc1ccc(NCc2ccc([N+](=O)[O-])s2)cc1 -7.61%
COc1ccc(NC(=O)CCC(=O)N/N=C/c2ccc([N+](=O)[O-])s2)cc1 23.7%
CC(=O)c1sc(NC(=O)c2ccc(F)cc2)nc1-c1ccccc1 -5.82%
C[C@@H](CO)NC(=O)c1ccc2c3n(nc2c1)-c1ccccc1CO3 -3.9%
COc1cccc(CN2CCC(n3nccc3NC(=O)C3CC3)CC2)c1 3.21%
CCCN1CCN(CC(O)COC(c2ccc(OC)cc2)c2ccc(OC)cc2)CC1 (centres undefined) 3.65%
Cc1cccc(NC(=O)c2sc3nc(-c4ccc(F)cc4)cn3c2C)n1 -26.2%
O=C(NC(=S)Nc1ccccc1N1CCCC1)c1cccc(F)c1 5.9%
COc1cc(/C=N/Nc2nc(=O)[nH]nc2C)cc([N+](=O)[O-])c1O 5.18%
O=C(NC1CCCCC1)c1ccccc1NC(=O)C1CC(=O)N(c2ccc(Cl)cc2)C1 (centres undefined) 31.5%
C/C(O)=c1/ccc2cccc3nc(C)nc1c23 32.6%
NNc1nc(C(F)(F)F)nc2ccccc12 -3.12%
Cc1ccc(S(=O)(=O)NC2CCCCC2)cc1C(=O)N1CCC(C(N)=O)CC1 -4.11%
Cc1ccc(/C=C2\Oc3c(ccc(O)c3CN3CCN(CCO)CC3)C2=O)cc1 -6.62%
CCN1CCN(Cc2c(O)ccc3c2O/C(=C\c2ccccc2)C3=O)CC1 -1.46%
CC(C)(C)c1ccc(/C=C2\Oc3c(ccc(O)c3CN3CCN(CCO)CC3)C2=O)cc1 2.03%
COCCN(CCOC)Cc1c(O)ccc2c1O/C(=C\c1ccco1)C2=O 25.4%
COc1ccccc1-c1coc2c(CN3CCCC(C)C3)c(O)ccc2c1=O (centres undefined) -11.2%
CCc1ccc(/C=C2\Oc3c(ccc(O)c3CN3CCN(C)CC3)C2=O)cc1 29.7%
C=CCN1C(C(=O)c2ccccc2)=C(OC(=O)COc2ccccc2)c2ccccc2S1(=O)=O -2.45%
COc1cc(OC)cc(-c2cc(N3C(=O)Nc4ccccc4N3O)n[nH]2)c1 2.06%
CCN(CC)CCCC(C)Nc1nccc2cccc(Cl)c12 (centres undefined) -1%
C=CCn1c(SCC(=O)NCCOC)nc2scc(-c3ccco3)c2c1=O 27.8%
C=CCn1c(SCC(=O)NCCCC(=O)OCC)nc2scc(-c3ccco3)c2c1=O -13%
Cc1onc(-c2c(F)cccc2Cl)c1C(=O)Nc1nccs1 -2.44%
Cc1onc(-c2c(F)cccc2Cl)c1C(=O)Nc1nnc(-c2ccccc2)s1 -20.2%
CCN1CCN(C(=O)c2ccc(CSc3ccc(C)cc3)cc2)CC1 -0.41%
O=C(Cn1c(=O)oc2ccccc21)Nc1ccc(S(=O)(=O)N2CCCCC2)cc1 16%
O=Cc1cccc(OCc2cccc3ccccc23)c1 -9.48%
c1ccc(Cc2nnc3n2CCCCC3)cc1 -1.19%
c1ccc2c(c1)CCCN2Cc1nnnn1C1CCCC1 4.12%
CSc1ccccc1NC(=O)CN(C)C(=O)c1c(C)nn(Cc2ccccc2)c1C 0.13%
CCc1ccc(NS(=O)(=O)c2ccc3[nH]cc(C(=O)N(C)Cc4ccco4)c(=O)c3c2)cc1 6.93%
CN(Cc1ccco1)C(=O)c1c[nH]c2ccc(S(=O)(=O)Nc3ccc4c(c3)OCCO4)cc2c1=O 11.3%
CC(C)N(C(=O)[C@H]1C[C@H](CC(=O)NCCN2CCOCC2)C(=O)N2CCc3c([nH]c4ccc(Cl)cc34)[C@]12C)C(C)C -2.31%
C=CCn1c(COc2cccc(C)c2)nnc1SCC(=O)NC(=O)NCc1ccco1 3.84% and 20.2%
C=CCn1c(COc2ccccc2F)nnc1SCC(=O)NC(=O)NCc1ccco1 13.7%
CC(C)(C)NC(=O)/C=C/c1cccs1 -6.7%
COc1ccc(/C=C2/C(=O)N=C(N)N2C)cc1OC -1.18%
COC(=O)c1ccc(Sc2nnnn2-c2ccccc2)c([N+](=O)[O-])c1 4.9%
CC(=O)c1ccc(Sc2nnnn2-c2ccccc2)c([N+](=O)[O-])c1 7.06%
Cc1csc(NC(=O)Cc2ccccc2[N+](=O)[O-])n1 -11%
CN(C(=O)CSc1nnc2ccccn12)C1CCS(=O)(=O)C1 (centres undefined) 5.32%
Cc1ccc(OCCCC(=O)Nc2ccc(S(N)(=O)=O)cc2)cc1 -3.06%
O=C1C=C(Nc2ccccc2O)c2ccccc2C1=O 29.9%
O=C1C=C(Nc2cccnc2)c2ccccc2C1=O -2.43%
O=[N+]([O-])c1ccc(Cl)c(/C=N/N2CCN(Cc3ccc(Cl)cc3)CC2)c1 -0.57%
CCOc1ccc(N/C(C)=C/C(=O)c2ccc(C)o2)cc1 1.46%
CC1(C)CC(=O)C2=C(C1)c1c(ccc3ccccc13)NC2c1ccco1 (centres undefined) 7.86%
COc1cccc(C2Nc3ccc4ccccc4c3C3=C2C(=O)CCC3)c1O (centres undefined) -3.25%
Cc1onc(-c2ccccc2Cl)c1C(=O)NCc1ccccn1 -1.21%
COC(=O)COC(=O)CC(CC(N)=O)c1ccccc1 (centres undefined) -2.81%
Cc1cc(C(=O)Nc2nc3c(C)cccc3s2)c(C)o1 17.4%
COC(=O)Nc1nc2c(C)cccc2s1 1.68%
Cc1c(C(=O)c2ccc([N+](=O)[O-])cc2)c(=O)n(C)c(=O)n1C -3.13%
CCC(=O)N1CCC2(CC1)Oc1ccc(F)cc1C(=O)C21CC(c2cccnc2)=NO1 (centres undefined) 3.73%
CCOC(=O)C(Cc1ccnnc1)=NO -0.8%
CCOC(=O)C(=O)Cc1nc2ccccc2s1 -1.72%
Cc1nc2sc(C(c3ccco3)N3CCN(c4ccc(F)cc4)CC3)c(O)n2n1 (centres undefined) 13.8%
Cc1cc(C(=O)CN2CCCC2)c(C)n1-c1ccc(Cl)cc1 1.44%
CC(=O)Oc1ccc2c(c1)C(=O)c1ccccc1CO2 7.33%
O=C(Oc1ccc2c(c1)C(=O)c1ccccc1CO2)c1ccccc1 1.85%
COc1ccc(CNC(=O)COC(=O)c2cccc(S(=O)(=O)N3CCOCC3)c2)cc1 10.9%
COc1ccc(NC(=O)c2cnc3n(c2=O)CCS3)cc1OC 10.7%
CCOc1ccc(/C=C(\C(=O)O)c2ccc(S(=O)(=O)N3CCOCC3)s2)cc1OC 28.4%
O=S(=O)(Cc1cc(Sc2ccc(Cl)cc2)nc(-c2ccccc2)n1)c1ccccc1 3.1%
O=C1CCN(Cc2ccco2)C(=S)N1 3.3%
CC1CN(Cc2ccco2)C(=S)NC1=O (centres undefined) 1.05%
O=C1C2C(C(=O)N1Cc1ccco1)C1C=CC2C12CC2 (centres undefined) -1.81%
O=C1CC(=O)N(Cc2cccs2)C(=O)N1 18%
COc1ccc(-n2c(=O)c(CCC(=O)N(C)Cc3cccs3)nc3ccccc32)cc1 -5.63%
COc1ccccc1NS(=O)(=O)c1ccc(C)c(C(=O)NCC2(N(C)C)CCCCC2)c1 -8.71%
CCOC(=O)c1cc2cc(OC)ccc2nc1C 4.64%
Cc1nc2ccc(F)cc2cc1C(=O)NC(C)C -0.13%
CCc1nc(NCc2ccc3c(c2)OCO3)c2oc3ccccc3c2n1 5.19%
CCNC(=O)CN(c1ccc(CC)cc1)S(C)(=O)=O -1.87%
Cc1nc(Nc2ccc(Cl)c(Cl)c2)sc1C(/C=C/c1ccc2c(c1)OCO2)=NNc1ccc([N+](=O)[O-])cc1[N+](=O)[O-] 0.47%
